Rows were chosen to be rich in hits. Some 8.8% of all compounds tested hit in one or more screens of this group.
KB-3-1 cytotox – kills parental KB-3-1 adenocarcinoma cells; KB-3-1 viability, CellTiter-Glo ATP luminescence, 72 h; Potency, µM (titrated, usually from 46.1 µM), usual class: cytotoxic; 400,000 tested, 1.4% active; further: nearly all actives have a fitted effect of over 60% in size
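Cytotoxicity in the drug-sensitive parental line KB-3-1 was scored as loss of CellTiter-Glo luminescence following 72 h incubation with compound. Values come from curve fitting of normalized concentration-response data.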
IL1B secr inh – inhibitors of inflammasome signaling (IL-1 beta secretion) | THP-1 LPS/ATP IL-1B secretion, AlphaLISA, 16 h; active compounds read low | activity change, % at 57.5 µM | 360,000 tested, 4.7% active; in the data active means activity change below about -50%; inconclusive means mostly about -30% to -49%
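THP-1 cells pretreated 1 hr with compounds (up to 57.5 uM final), then stimulated with LPS (250 ng/mL final) plus ATP (1.25 mM final); secreted IL-1B measured by AlphaLISA after 16 hr, decreased signal indicating inhibition.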
KB-V1 MDR tox – KB-V1 MDR subline cytotoxicity | KB-V1 MDR cells viability, CellTiter-Glo, 72 h | Potency, µM (titrated, usually from 46.1 µM), most hits filed as cytotoxic | AID 1347076 | 400,000 tested, 3.4% active; further: nearly all actives have a fitted effect of over 60% in size
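KB-V1 MDR subline cells in DMEM (phenol-red free, 10% FBS) exposed to compounds in qHTS concentration series for 72 h at 37 degrees C. Viability read by CellTiter-Glo luminescence; concentration-effect curves fitted after normalization and correction.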
HT1080 IDH1KD tx – HT-1080 IDH1 knockdown cell toxicity (counter line) | 360,000 tested, 2% active | Potency, µM (top dose mostly 46.1 µM), most hits filed as cytotoxic | HT-1080 IDH1 knockdown viability, ATP luminescence, 48 h | AID 686971
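Viability of IDH1-knockdown HT-1080 fibrosarcoma cells was assessed by CellTiter-Glo after 48 h at 37 °C with titrated compound; concentration-effect curves were classified by fit quality and response size.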
HT1080NT lethal – kills 2HG-producing HT-1080-NT fibrosarcoma cells; HT-1080-NT fibrosarcoma viability, CellTiter-Glo ATP luminescence, 48 h; Potency, µM (series often up to 46.1 µM), most hits filed as cytotoxic; 360,000 tested, 1.6% active; AID 686970;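 further: NT is the 2HG producing partner of a matched IDH1 knockdown line; nearly all actives have a fitted effect of over 55% in size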
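HT-1080-NT fibrosarcoma cells (2HG-overproducing), 750 cells/well in RPMI with 5% FBS, dosed after 2 h and incubated 48 h at 37C. CellTiter-Glo luminescence normalized to DMSO and no-cell wells; concentration-response curves fitted and classed.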
Of the large screens only hits and unclear results are named; the others gave an inactive call. Unless noted, the call rests on the fitted dose curve; in most records, active means well fitted curve in the direction sought with a large enough effect; inconclusive means small, poorly fitted or top-dose-only effect, or another doubt; inactive means no such curve, though single readings can be large; an effect the other way counts as inactive or inconclusive.

C=CCn1c(O)c(/C=C2\C=NN=C2c2ccccc2)sc1=S	IL1B secr inh -59
C(#Cc1ccccc1)CN1CCCCC1	none
COc1cc(CN2CCN(Cc3ccc4cc(F)ccc4n3)CC2CCO)cc(OC)c1 (configuration not stated)	IL1B secr inh inconclusive
CCOc1ccc(-n2c(=O)c3c(C)c(C)sc3n(CC(=O)C(C)(C)C)c2=O)cc1	none (no result: IL1B secr inh, HT1080 IDH1KD tx, HT1080NT lethal)
COc1ccc2c3c([nH]c2c1)C1CC2C(CC(O)C(OC)C2CO)CN1CC3 (configuration not stated)	none
CSc1cccc(Nc2cc(C(=O)NC3CCCCC3)c3ccccc3n2)c1	KB-3-1 cytotox inconclusive (no result: IL1B secr inh, HT1080 IDH1KD tx, HT1080NT lethal)
CCN(C)C1CN(Cc2cn(Cc3cc(C)cc(C)c3)nn2)S(=O)(=O)C1 (configuration not stated)	IL1B secr inh -52, KB-V1 MDR tox inconclusive
O=C(N/N=C/c1ccc(Cl)cc1)c1cc2c(s1)-c1ccccc1CC2	KB-3-1 cytotox 20.6µM, KB-V1 MDR tox inconclusive, HT1080 IDH1KD tx inconclusive, HT1080NT lethal inconclusive
Cc1cc(NC(=O)c2sccc2C)n(-c2nc3ccccc3[nH]2)n1	KB-3-1 cytotox inconclusive, IL1B secr inh -82, KB-V1 MDR tox inconclusive, HT1080NT lethal inconclusive
Cc1ccc(CNS(=O)(=O)c2ccc(-c3cnc(C4CC4)o3)cc2)cc1	none
Nc1c(C(=O)N/N=C/c2ccc(F)cc2)oc2nc(-c3ccccc3)cc(-c3ccco3)c12	HT1080 IDH1KD tx 21µM, HT1080NT lethal inconclusive (no result: IL1B secr inh)
CSC1=NC(C)(C)C=C(/C=C/c2ccc(Cl)cc2Cl)N1	KB-3-1 cytotox inconclusive, IL1B secr inh -105, HT1080 IDH1KD tx inconclusive, HT1080NT lethal inconclusive
COc1ccc(C(=O)NC(=S)N2CCN(c3ccccc3O)CC2)cc1	KB-V1 MDR tox 20.6µM
CCCN(C(=O)CCl)C1=CCCCC1	KB-3-1 cytotox inconclusive, IL1B secr inh -87, HT1080 IDH1KD tx inconclusive, HT1080NT lethal 10µM
CCC1=NN(C(=O)Cc2ccc(OC)c(OC)c2)C(O)(C(F)(F)F)C1 (configuration not stated)	KB-V1 MDR tox 14.6µM
C/C(=N\NC(=O)c1ccccc1)c1ccc(-n2ccnc2)cc1	none
CC(NC(=O)COc1ccc(-c2nnco2)cc1)c1ccc(Cl)cc1Cl (configuration not stated)	KB-3-1 cytotox inconclusive, KB-V1 MDR tox 21µM
CCOc1c(Br)cc(CNc2ccc(N3CCOCC3)cc2)cc1OC	none
CCCN1CNc2c(c(=O)[nH]c(=S)n2CCc2ccc(OCC)c(OCC)c2)C1	none (no result: KB-3-1 cytotox, IL1B secr inh, KB-V1 MDR tox)
Cc1cc(C)c(S(=O)(=O)Nc2ccc(-c3ccc(N4CCCCC4)nn3)cc2)cc1C	none (no result: IL1B secr inh, HT1080 IDH1KD tx, HT1080NT lethal)
CCOCCn1c(CN2CCN(c3ccc(F)cc3)CC2)nc2c1c(=O)n(C)c(=O)n2C	KB-3-1 cytotox inconclusive, KB-V1 MDR tox 9.2µM
CCOC(=O)c1sc(NC(=O)c2cccnc2)c(C#N)c1C	none
COc1ccc(N/C(N)=N/c2nc(C)c(Cc3ccccc3)c(=O)[nH]2)cc1	none
CCOc1ccc(OCC)c(NC(=O)C2CCN(S(=O)(=O)c3ccc(Br)s3)CC2)c1	none (no result: IL1B secr inh, HT1080 IDH1KD tx, HT1080NT lethal)
Cc1ccc(-c2csc(=S)n2CC(=O)OCC(=O)NC(C)C(C)C)cc1 (configuration not stated)	KB-V1 MDR tox 16µM
O=C(CC12CC3CC(C1)CC(CC(=O)N1CCCC1)(C3)C2)N1CCCC1	KB-V1 MDR tox 14.6µM
CCc1nn(CC(=O)NC(C)C)c(=O)c2cc3cc(F)ccc3n12	none (no result: IL1B secr inh, HT1080 IDH1KD tx, HT1080NT lethal)
CCCc1nc(SCC(=O)Nc2nc3c(s2)CCCC3)c2ccccc2n1	none
Cc1cc2ccccn2c1C(=O)c1ccc([N+](=O)[O-])o1	KB-3-1 cytotox inconclusive, IL1B secr inh -99, KB-V1 MDR tox inconclusive, HT1080 IDH1KD tx 16µM, HT1080NT lethal inconclusive
Cc1nc(Cl)c2c(n1)NC1=C(O2)C(=O)CCC1	none
O=C(Nc1nc(-c2cccs2)c(-c2ccccc2)s1)c1ccco1	IL1B secr inh -54
Cc1ccc2c(c1)C(=O)OC(C(=O)Nc1ccccc1C(=O)O)C2 (configuration not stated)	none (no result: IL1B secr inh, HT1080 IDH1KD tx, HT1080NT lethal)
CCOC(=O)c1cccc2c1-c1ccccc1/C2=N/O	IL1B secr inh -54, HT1080 IDH1KD tx inconclusive, HT1080NT lethal inconclusive
C=CC[C@H](CC(=O)N(CCO)Cc1ccccc1)C(=O)N[C@@H](C)COC(=O)[C@H](CC=C)CC(=O)OC(C)(C)C	none
Cc1ccc(-c2nc3ccc(C)cn3c2Cc2cccc(F)c2)cc1	KB-3-1 cytotox inconclusive, KB-V1 MDR tox inconclusive, HT1080 IDH1KD tx inconclusive, HT1080NT lethal inconclusive
CCCCCOc1ccc(Br)cc1CSC(=N)N	KB-3-1 cytotox 12µM, IL1B secr inh -97, KB-V1 MDR tox 9.2µM, HT1080 IDH1KD tx inconclusive, HT1080NT lethal inconclusive
Oc1ccccc1-c1cc(-c2cccc(F)c2)n[nH]1	KB-3-1 cytotox inconclusive, KB-V1 MDR tox inconclusive
CCNC(=O)CN(C1CCCCC1)S(=O)(=O)c1ccc(F)cc1	KB-V1 MDR tox 13µM
CCOc1ccccc1NC(=O)/C=C/C(N)=O	IL1B secr inh -103, HT1080 IDH1KD tx 2.8µM, HT1080NT lethal inconclusive
Clc1ccc(-n2cc(-c3ccc(Br)cc3)[n+]3c2CCCCC3)cc1	KB-3-1 cytotox inconclusive, HT1080 IDH1KD tx inconclusive
Cn1c(O)c(N=NC(=O)c2ccco2)c2ccccc21	none
COc1ccc(OC)c(C2CC(=O)N(c3cccc(C)c3)C3=C2C(=O)OC3)c1 (configuration not stated)	none (no result: IL1B secr inh, HT1080 IDH1KD tx, HT1080NT lethal)
C=C1CC2(OC1=O)c1ccccc1CCc1ccccc12	KB-3-1 cytotox inconclusive, IL1B secr inh -102, HT1080 IDH1KD tx 5.8µM, HT1080NT lethal inconclusive
CC(CCc1ccccc1)NC(=O)CCc1cn(C)c2ccccc12 (configuration not stated)	IL1B secr inh -77
CN1CCN(c2nc3cc(C(F)(F)F)ccc3n3cccc23)CC1	IL1B secr inh inconclusive, KB-V1 MDR tox inconclusive, HT1080 IDH1KD tx 23.1µM, HT1080NT lethal inconclusive
O=C1NC(=O)C2(CCc3ccccc32)N1 (configuration not stated)	none
CCN(CCS(=O)(=O)c1ccc(Cl)cc1)Cc1nc2ccccc2c(=O)[nH]1	KB-V1 MDR tox 7.3µM
COc1ccccc1OCC(=O)NNC(=O)Nc1ccc(Cl)cc1	KB-3-1 cytotox 18.4µM, KB-V1 MDR tox 10.3µM, HT1080 IDH1KD tx 5.8µM, HT1080NT lethal 18.4µM

Bioassay records as filed in PubChem BioAssay.
